± gives the standard deviation of the averaged measurements. Whole data set: some 25,000 sequences, median “ln(normalized median fluorescence intensity)” near 8.6, cut for the highest 2% near 10. This is one part of a sample in which the highest values are shown more often than they occur.
Tested on: PfAP2-EXP AP2 domain (GST-tagged)
Experiment: gcPBM binding intensity (ln(normalized median fluorescence intensity)); higher = stronger DNA binding
How it was run: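 An Agilent 4 × 180k array carrying primer-extended double-stranded 36-bp intergenic genomic probes and negative controls received GST-tagged P. falciparum DNA-binding domains expressed in E. coli, about 25 μg on average, for 1 h. The binding buffer contained 1× PBS, 1% milk, 0.2 mg/ml BSA, 0.5% salmon testes DNA and 0.03% Triton X-100. Binding intensity is the top Masliner-normalised natural-log median intensity across replicate spots of either probe orientation, read after Alexa488 anti-GST antibody staining and a 488 nm scan.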

| Sequence | gcPBM binding intensity (ln) |
| --- | --- |
| ATTTGTATATATTAATGTACACACATGCGTATGTTC [XGTACX_site7579] | 8.73 ± 0.41 |
| AAAAATAAAAAATATAAAAATATAAAAATATAAAAA [XGTACX_negctrl_site51] | 8.32 ± 0.38 |
| GTTTATATTAAACAAACACACACATATATATATATA [CACACA_site8749] | 10.2 ± 0.26 |
| AACCATTATTTCTCTACACACATTTATGTCATTTAC [CACACA_site1499] | 8.86 ± 0.56 |
| CATGTTCATCAGAACGCACACATAATGGTTTACTTA [CACACA_site898] | 8.47 ± 0.3 |
| TTTTGGTTAATTCCCCCCATTACATTATGTCATGTC [CACACA_negctrl_site229] | 10.185 ± 0.007 |
| TATATATATAAACACACACACACATATATATATATT [CACACA_site8814] | 9.02 ± 0.23 |
| TATCATATAAAACATGCACACATATGTACTCTTATA [CACACA_site9249] | 8.77 ± 0.31 |
| TTAAAACATATTTTGAATTAATATATTTTAATATTA [XGTACX_negctrl_site148] | 7.72 ± 0.39 |
| ATAATATAAATATGCACACAAATTATTACCCAAAAA [CACACA_site2524] | 8.56 ± 0.2 |
| AACACATACAGATATGCACACATTTTATTCCATTAT [CACACA_site5565] | 8.84 ± 0.34 |
| GGGTTAATATTTACTACACACACTTAAAATATGTAT [CACACA_site47] | 8.59 ± 0.47 |
| TATATATATATAGATGCATGCAATTACATATAACAA [TGCATGCA_site118] | 10.2 ± 0.23 |
| TAATTCGCAAAAGAAAGAAATTAAGAAAAAGAAAAA [XGTACX_negctrl_site614] | 8.32 ± 0.68 |
| TATACATATACATATACACACACACCCATAAATAAA [CACACA_site8372] | 9.05 ± 0.38 |
| ATATATATATATATATGTACATATATTTGTAATGTC [XGTACX_site8074] | 10.2 ± 0.43 |
| TATATACTTTATAAATGTACATATAATGTATTATTT [XGTACX_site7313] | 8.34 ± 0.42 |
| TGTAATCTGGAGAAAAGTACACAGTATCTGGTAGCT [XGTACX_site2039] | 8.53 ± 0.34 |
| TATAAATATACACCCACACACATATATAAATAAATA [CACACA_site7717] | 8.93 ± 0.79 |
| TTTTTTTTTTTTTTTTTTTTTTTATGTTCTTAAAAA [GTGCAC_negctrl_site62] | 8.02 ± 0.67 |
| ATATAATATATATATTGTACATATATTTATAAGCAT [XGTACX_site3726] | 8.38 ± 0.19 |
| TTTTTTAAAAATATTATCATCGTAACAAGAAATCGA [CACACA_negctrl_site1111] | 8.45 ± 0.4 |

| Sequence | gcPBM binding intensity (ln) |
| --- | --- |
| GTACATACATAAAACACACACATATATATATATATA [CACACA_site1826] | 10.2 ± 0.75 |
| TATTTATATTTATACACACACACAAAAAAAAAAAAA [CACACA_site6817] | 8.36 ± 0.57 |
| AAAAATAAAATAAAGAAGGAAAATAAAAAAATAAGG [CACACA_negctrl_site1811] | 8.79 ± 0.44 |
| TTTTTTTTTTTTTATTGTACATACTTTTAAATATAT [XGTACX_site4303] | 8.55 ± 0.59 |
| ATCTAAACCTTTTGAGCACACATATATATATATATA [CACACA_site8526] | 9.86 ± 0.7 |
| TTAATAACGTAATGTAAATGTTTCATACCCTTTTTT [CACACA_negctrl_site988] | 8.36 ± 0.43 |
| ATATATGGGGCGCAGGAAAAGAGTTTTGGAAATAAA [CACACA_negctrl_site1265] | 9.08 ± 0.49 |
| TATACATACATACATACACACACACCGATATATACA [CACACA_site8184] | 8.78 ± 0.42 |
| TCCATATTTGTTCACACACACACATATTTATATATA [CACACA_site3570] | 8.84 ± 0.42 |
| TATAAAAAAAAATGTGGTACATATTTCCATTTTCCA [XGTACX_site4571] | 8.11 ± 0.23 |
| ATTTTACATATTTGCACACATATATTTATATACATA [CACACA_site854] | 8.89 ± 0.4 |
| AAAAATAAAAAAAGCACACACATATATATATATATA [CACACA_site1885] | 10.2 ± 0.28 |
| TAAAAGTTCACCTGTACACACATATAAATATGTACA [CACACA_site6901] | 8.47 ± 0.33 |
| TACACCCACCCACATACACACACATACACATATATA [CACACA_site8503] | 9.33 ± 0.71 |
| AAAAATATAACCGTTACACACAAAATAATATGAGAA [CACACA_site3773] | 8.72 ± 0.43 |
| TCAATTTTACTTGTTTGTACATAAAATAATAAGGTT [XGTACX_site3732] | 8.44 ± 0.47 |
| TATATATATATATATTGTACATATATTATTATATAT [XGTACX_site7447] | 10.2 ± 0.57 |
| AAGTTTTTTTCTTTTTTTCTCTCTTTTTTTTTTTTT [XGTACX_negctrl_site613] | 8.19 ± 0.51 |
| TTGATTAAAATTAGTACACACAAAATACATGCGGGG [CACACA_site5284] | 9.2 ± 0.3 |
| TTAACCACTAAAAGTACACACATATATACCTATATA [CACACA_site6026] | 8.45 ± 0.28 |
| GGGGAAAAAAAAAAAGGAAAAAGAAAAAAAAAAAAA [GTGCAC_negctrl_site489] | 8.38 ± 0.39 |
| AATAAATAAATAAGTACACACATATATATATATATA [CACACA_site284] | 10.2 ± 0.6 |

| Sequence | gcPBM binding intensity (ln) |
| --- | --- |
| GTTTGATAACACCTACAAACTCTTTTTTTTTTTTTT [CACACA_negctrl_site1134] | 8.41 ± 0.53 |
| TATTATAAATAAATAGAAAAAAAAATGATAAATGGA [CACACA_negctrl_site865] | 8.62 ± 0.42 |
| ATTTAGTATTCGAAACGTACACATATATATATATAT [XGTACX_site3910] | 10.2 ± 0.4 |
| GATATAAACGTATATGTACATATATATATATATATA [GTGCAC_negctrl_site186] | 10.2 ± 0.41 |
| TAATATTTATTCTATTGTACATAAAATATATATATA [XGTACX_site7132] | 9.225 ± 0.078 |
| AATACCCAAGGACACACACACACATATATATATATA [CACACA_site8345] | 10.2 ± 0.26 |
| TAAATATGAGGGAACACACACATGATATATAAATTC [CACACA_site2400] | 8.81 ± 0.43 |
| ATGGAATAATCACGTACACACAAGAAAAAAAAAAAT [CACACA_site527] | 8.8 ± 0.56 |
| ATTTTTTTATAAAATTTTTATATAATTTATTATAAA [GTGCAC_negctrl_site96] | 8.16 ± 0.52 |
| AAAAAAATATATATTACACACATATATACCTATATA [CACACA_site5688] | 8.18 ± 0.47 |
| TATATATATATAAAGGTGCATATCTTTACGTATGTC [GTGCAC_site9665] | 9.99 ± 0.11 |
| AGAATCACCAAATATGTACACACCTTAACATGTTTA [CACACA_site2068] | 9.01 ± 0.46 |
| TATATATATATATATACATGCATATTTTTTATTTTT [TGCATGCA_site464] | 10.3 ± 0.31 |
| TATATATATATATGGGGTACAAATGGTCAGTATTAT [XGTACX_site1223] | 10.2 ± 0.21 |
| AAACATATATACATATGTACATATATACATATATGT [XGTACX_site5779] | 8.4 ± 0.26 |
| TAGCTCGTTCGGAGCACACACATATATATATATATA [CACACA_site1948] | 10.3 ± 0.28 |
| TATATTCTTTTAAACAGTACACACACACATATATAT [XGTACX_site1701] | 8.96 ± 0.44 |
| GAATAAAGGAGAGGCACACATATATATATATATATA [CACACA_site2452] | 10.2 ± 0.25 |
| CATAAAATTGTGAAGTGTACATATTTTTAAATATAA [XGTACX_site8986] | 8.63 ± 0.28 |
| GGAATATATATACATACACACATATATATATATATA [CACACA_site1666] | 10.1 ± 0.33 |
| ATATATTATTTCTAGTGTACATACCCATATATAATA [XGTACX_site8902] | 8.97 ± 0.33 |
| TTTTAAATATGCCATACACACTACTATATAATAAAT [CACACA_site5119] | 8.58 ± 0.34 |

| Sequence | gcPBM binding intensity (ln) |
| --- | --- |
| ATGTAGGTTAATTATTGTACGTAGGGGGTGTATATT [XGTACX_site3973] | 10.2 ± 0.48 |
| AAAAAAATAATATAAATAATGAAAAGATATAAATAA [GTGCAC_negctrl_site432] | 8.54 ± 0.35 |
| AATGGATGGTCCAAATGTACATATATATATATATAT [XGTACX_site4800] | 10.1 ± 0.41 |
| TTTTTTTTTTTTTTTGCACACAGGGTGTAGGACAAG [CACACA_site2842] | 8.6 |
| CATAAACTTTTTAACACACACTTATATATATATATA [CACACA_site4747] | 10.3 ± 0.23 |
| TTGGCATACAGACACACACACACACCCCCACATATA [CACACA_site590] | 9.43 ± 0.61 |
| AATATAAAAAGGCACACACACAAAAAAAAAAAAAAA [CACACA_site896] | 8.26 ± 0.49 |
| ATATTTTTTTTTTTATGTACTTATTTATAATTATTT [XGTACX_site5279] | 8.67 ± 0.37 |
| TTTGAGATGTGGTGTACACAAAATTAGGTACACATC [CACACA_site5773] | 8.92 ± 0.33 |
| TAAATAAATAAAAAAACACACATATATATATATATA [CACACA_site4029] | 10.2 ± 0.32 |
| AAAATGAAATATGTTATATATATATATATATATATA [CACACA_negctrl_site1752] | 9.9 ± 0.4 |
| TATATATAAAACATATGTACATATATATATATATAT [XGTACX_site419] | 10.2 ± 0.24 |
| AAAATAATAAATAAATGTACATATATATATATATAT [XGTACX_site3078] | 10.2 ± 0.47 |
| TTGTTTCTTAAATTATTTATTTTATATTAAAAAAAA [XGTACX_negctrl_site224] | 8.31 ± 0.46 |
| ATAAATCTACACCGCACACAAAAACAACAAATATTA [CACACA_site5396] | 8.64 ± 0.58 |
| ACAAATAAGTTTTATACACACATATAAGTAAATACA [CACACA_site4157] | 8.57 ± 0.29 |
| GATGTGATGTATTTGGTATTTTTCGATGTTGGTAGG [CACACA_negctrl_site355] | 8.79 ± 0.73 |
| ATATATTTTATTCCTATATATATATATATATATATA [GTGCAC_negctrl_site556] | 10.2 ± 0.49 |
| AATACGAAGGATAAGAGTACTAATTAAATAAATGAA [XGTACX_site523] | 8.96 ± 0.28 |
| TGTTTATGTATCAATTGTACAAAAAAAAAAAAAAAA [XGTACX_site1590] | 8.26 ± 0.46 |
| TTTTTTATTCCATAATATAATATGTTTTGAAATTTG [GTGCAC_negctrl_site440] | 8.27 ± 0.33 |
| AATGTATATATGTAATGTACATATGTAATGTATATA [XGTACX_site6509] | 8.62 ± 0.46 |

Source: the supplement of paper PMC11417369
